Sm TGR block: blocks Schistosoma mansoni thioredoxin glutathione reductase; Q962Y6; purified TGR, DTNB reduction, TNB absorbance 405 nm; Potency, µM (highest dose often 114 µM), usual class: inhibitors; 360,000 tested, 3% active; also: nearly all actives have a fitted effect of over 60% in size
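Kinetic colorimetric format: TGR-catalysed, NADPH-driven DTNB reduction monitored via TNB absorbance. Enzyme dispensed at 20 nM; compound exposure 15 min at room temperature before reaction start.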
SARS PLpro yeast: blocks SARS-CoV papain-like protease in a yeast assay. S. cerevisiae expressing SARS-CoV PLpro, growth rescue. Potency, µM (doses to about 32.9 µM), actives largely listed as activators. 330,000 tested, 0.19% active. AID 485353; calls by dose curve; also: nearly all actives have a fitted effect of over 55% in size
Pf growth 96h: inhibits malaria parasite growth, 96 h; P. falciparum luciferase reporter growth, 96 h; Potency, µM (doses to about 28.7 µM), actives largely listed as inhibitors; 320,000 tested, 6.9% active; AID 504834
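Parasite growth measured via integrated firefly luciferase reporter in P. falciparum. Infected erythrocytes at 2% hematocrit, 0.05% parasitemia final were treated 96 hours at 37 C under 5% CO2, and luminescence was read.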
Pf growth 48h: P. falciparum growth inhibition at 48 hours (one generation); P. falciparum luciferase growth in erythrocytes, 48 h; Potency, µM (highest dose often 28.7 µM), actives largely listed as inhibitors; 310,000 tested, 5.9% active; AID 504832
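Cell-based growth assay: transgenic P. falciparum expressing firefly luciferase, cultured in red cells within RPMI 1640 containing 0.5% w/v Albumax, 24 mM bicarbonate and gentamycin. A drop in luciferase activity indicates inhibition.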
Hits are given with their value; 0 = inactive; ? = inconclusive; - = no result given; [ ] = another dose, or the depositor's remark. Compounds with a hit are over-represented: about 12% of the library has one in this group of screens. Unless noted, calls follow the shape of the dose curve; as a rule, active = well fitted curve in the direction sought with a large enough effect; inconclusive = small, poorly fitted or top-dose-only effect, or another doubt; inactive = no such curve, though single readings can be large; an effect the other way counts as inactive or inconclusive.

SMILES	Sm TGR block	SARS PLpro yeast	Pf growth 96h	Pf growth 48h
CCCN1CCc2nc(N3CCN(c4ncccn4)CC3)ncc2C1	0	-	-	-
COC(=O)C1=C(c2ccc(F)cc2F)C[C@@H]2CC[C@H]1N2C(=O)N1CCCC1	0	0	0	?
COC(=O)c1ccc2c(=O)n(CCCN3CCCC3=O)c(=S)[nH]c2c1	0	0	0	11.7µM
Cc1cc(C)c(NC(=O)Cn2c(=O)n(-c3ccc(F)cc3)c(=O)c3c(C)c(C(=O)N(C)C)sc32)c(C)c1	0	-	-	-
Cc1ccc(-c2cn(-c3cccc(Cl)c3)c(S(=O)(=O)CC(=O)Nc3ccccc3F)n2)cc1	0	-	-	-
CCCCC(CC)CCC(CC(C)C)OS(=O)(=O)O (centres undefined)	-	-	0	0
CCC(C)(C)n1nnnc1CN1CCc2ccccc21	7.1µM	0	-	0
CCOc1ccc(CC(=O)NNC(=O)/C=C/C(=O)O)cc1	18µM	0	0	0
COc1cccc(CNC(=O)c2cccc(-n3c(C)nc4cccnc43)c2)c1OC	0	-	-	-
Cc1cccc(Cn2c(CN3CCCC(C)C3)nc3c2c(=O)n(C)c(=O)n3C)c1 (centres undefined)	0	-	-	-
NC(=O)c1nsc(C(=O)N(c2ccccc2)C(C(=O)NCC2CCCO2)c2ccc3ncccc3c2)c1N (centres undefined)	0	0	?	11.7µM
Cc1cc(C)n(CCC(=O)N/N=C/c2ccc(O)cc2)n1	0	0	0	0
CCOc1ccc(Oc2cc(NC(=O)c3ccco3)cc([N+](=O)[O-])c2)cc1	0	0	1.65µM	6.57µM
CCOc1ccccc1Nc1nc(-c2sc(NC(=O)c3cccc(Cl)c3)nc2C)cs1	0	0	4.7µM	6.6µM
CCOc1ccc2c(c1)sc(N)[n+]2Cc1cc(C)cc2cccnc12	0	0	1.85µM	9.28µM
COc1cccc(NC(=O)CN(C)C(=O)c2cccc(S(=O)(=O)N3CCN(c4ccc(F)cc4)CC3)c2)c1	0	0	?	0
Cc1cc2ncn(/N=C/c3cc(Br)ccc3O)c2cc1C	0	0	?	1µM
CN1CCN(c2ccccc2NC(=O)c2ccc(-c3ccc(Br)cc3)o2)CC1	0	0	0	13.1µM
COc1ccccc1C(CNC(=O)C(C)(C)Oc1ccc(Cl)cc1)N1CCCC1 (centres undefined)	0	0	?	13µM
O=c1c2cn[nH]c2nc(SCc2cc(=O)n3cc(Br)ccc3n2)n1-c1ccc(Br)cc1	0	0	0	12µM
CCc1nnc(SC(CC)C(=O)Nc2ccc(OC)c(Cl)c2)c2cc3occc3n12 (centres undefined)	0	-	-	-
COc1ccccc1/C(C)=N/Oc1cc(N)cc([N+](=O)[O-])c1	0	0	0	0
CC(=O)Nc1ccc(-c2nnn(CC(=O)c3ccc(F)cc3)n2)cc1Cl	0	0	13.1µM	?
COCCn1nnnc1C(c1ccccn1)N1CCN(c2cc(Cl)ccc2C)CC1 (centres undefined)	0	0	-	?
O=C1CN(C(=O)CCCc2c[nH]c3ccccc23)c2ccccc2N1	0	0	-	9.3µM
SMILES	Sm TGR block	SARS PLpro yeast	Pf growth 96h	Pf growth 48h
O=C(NCCN1CCOCC1)c1ccc2c(c1)N(Cc1c(F)cccc1Cl)C(=O)c1ccccc1S2	0	0	9.3µM	13µM
O=C(Nc1sc2c(c1C(=O)NCC1CCCO1)CCC2)c1cc(=O)c2ccccc2o1 (centres undefined)	0	-	-	-
COc1ccc(-c2[nH]c3c(c2-c2c(-n4cccc4)n(C)c(=O)[nH]c2=O)c(=O)[nH]c(=O)n3C)cc1F	0	-	-	-
COc1cc2ncnc(NCCCN3CCOCC3)c2cc1OC	0	0	?	?
CCc1ccccc1NC(=O)CN1C(=O)c2ccccc2Sc2ncccc21	0	-	-	-
O=S(=O)(NCCc1csc2nc(-c3ccccc3)nn12)c1ccc(Oc2ccccc2)cc1	0	-	-	-
CC(C)Cc1ccc(S(=O)(=O)NCc2nc3cccnc3n2Cc2ccccc2)cc1	0	-	-	-
COc1ccc2c(c1)sc(N)[n+]2Cc1cc(C)cc2cccnc12	0	0	?	9.28µM
COc1ccc(CCNC(=O)CS(=O)(=O)Cc2nc(-c3cccc(Cl)c3)oc2C)cc1OC	0	-	-	-
C=CCn1c(=N)n(CC(O)COc2ccccc2OC)c2ccccc21 (centres undefined)	0	0	?	-
COC(=O)C(N)Cc1ccc(Cl)cc1 (centres undefined)	0	-	0	0
COc1cc(C2CC(=O)Nc3c2c(=O)n(C)c2ncnn32)cc(OC)c1OC (centres undefined)	0	-	-	-
Cc1ccccc1-n1nc2c(c1NC(=O)c1cc3ccccc3o1)CS(=O)(=O)C2	0	0	0	?
Cc1ccccc1NC(=O)COC(=O)c1ccc(S(C)(=O)=O)c([N+](=O)[O-])c1	1.4µM	0	0	0
CC1=C(C(=O)OC2CCCCCCC2)C(c2cc3c(cc2Br)OCO3)CC(=O)N1 (centres undefined)	0	0	-	10.4µM
Cc1ccc(C(=O)NCC(c2ccc3c(c2)OCO3)N2CCN(C)CC2)cc1C (centres undefined)	0	-	-	-
COc1ccccc1C(c1nnnn1C(C)C)N1CCN(C(=O)c2ccco2)CC1 (centres undefined)	0	0	?	0
CCCCCCNCC(=O)N1CCC(Cc2ccccc2)CC1	0	0	?	0
CC(C)CCNC(=O)c1nnc(Cc2ccc(Cl)cc2)o1	0	0	8.3µM	-
CN1CCN(S(=O)(=O)c2ccc(NC(=O)c3cccc(S(=O)(=O)N4CCCC4)c3)cc2)CC1	0	0	?	11.7µM
O=C(Nc1ccc(F)cc1)[C@H](Cc1ccccc1)N1Cc2ccccc2C1=O	0	-	-	-
Nc1nc2ccc([N+](=O)[O-])cc2[nH]1	0	0	0	?
COCC1CCN(C(=O)c2ccc(OC3CCN(Cc4ccccn4)CC3)cc2)C1 (centres undefined)	0	0	?	0
COc1ccc(OC)c(NC(=O)COC(=O)CCCN=C2NS(=O)(=O)c3ccccc32)c1	-	0	-	-
COc1ccc(CC(=O)Nc2ccc(S(=O)(=O)N3CCCC3)cc2)c(OC)c1	0	0	?	?
SMILES	Sm TGR block	SARS PLpro yeast	Pf growth 96h	Pf growth 48h
FC(F)(F)c1cccc(NC(=S)NCc2ccccc2)c1	0	0	3.29µM	?
O=C1CC(Nc2ccccc2)C(=O)N1c1ccc(N2CCOCC2)cc1 (centres undefined)	0	0	?	0
CS(=O)(=O)c1ccc(C(=O)OCC(=O)NC(=O)C2CCCCC2)cc1[N+](=O)[O-]	7.1µM	0	?	?
CC[C@@]1(c2ccccc2OC)C(=O)N(C(=O)OC)N1C(=O)OC	25.1µM	0	?	0
Cc1ccc2c(c1)N=C(c1ccccc1)CC(C(Cl)Cl)=N2	16µM	0	0	0
OCCCNC(=S)Nc1ccc(Oc2ccccc2)cc1	?	0	0	0
CC1CCC(NCC(O)c2ccccc2)CC1 (centres undefined)	0	0	6.57µM	-
CCOc1ccc(NC(=S)N(CCc2c(C)[nH]c3ccc(C)cc23)Cc2cccnc2)cc1	0	0	3.7µM	?
CCn1nc(C)c(CNC(=O)C2CCC(=O)N(CCc3ccc(OC)cc3)C2)c1C (centres undefined)	0	0	0	0
